Compounds without any hit were thinned out: in the full panel of roughly 83,000, 20% have a hit.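 The endpoint reported here, percent growth, reads 100 for growth as untreated, 0 for no net growth and -100 for all cells dead.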 Values without a mark were called inactive. Calls of active or inactive are those of the source. Rule for the calls: active = growth percent below 10; inactive = the rest.
Columns and labels:
Assay in all cases: NCI-60 one-dose screen, 48 h (100 = growth as untreated, 0 = no growth, -100 = all killed)
Settings in all cases: 10 µM unless noted
T-47D breast = system: T-47D breast
BT-549 breast = system: BT-549 breast
MDA-MB-435 melanoma = system: MDA-MB-435 melanoma
SW-620 colon = system: SW-620 colon
MCF7 breast = system: MCF7 breast
HCT-116 colon = system: HCT-116 colon
HCC-2998 colon = system: HCC-2998 colon
KM12 colon = system: KM12 colon

Compound	growth (T-47D breast)	growth (BT-549 breast)	growth (MDA-MB-435 melanoma)	growth (SW-620 colon)	growth (MCF7 breast)	growth (HCT-116 colon)	growth (HCC-2998 colon)	growth (KM12 colon)
CCCCn1cnc2c(=O)[nH]cnc21	97.8%	105%	100%	117%	98.2%	107%	117%	132%
CSc1cnc2ccccc2n1	81%	94.6%	103%	93.9%	98.9%	99.2%	98.5%	101%
CC12CCC3c4ccc(O)cc4CCC3C1CCC2=O (configuration not stated)	103%	89.2%	112%	110%	128%	95.3%	102%	109%
Cc1cc(Nc2ccc3c(c2)OCO3)c2cc3c(cc2n1)OCO3	44.6%	69.8%	-68.2% (active)	10.3%	7.08% (active)	23%	45.7%	9.98% (active)
CC(C)N(C(=O)c1ccccc1)C(C)C	99.5%	106%	107%	104%	97.8%	104%	98.3%	111%
c1ccc(Oc2c3ccccc3nc3ccccc23)cc1	56.2%	25.2%	-5.48% (active)	19.2%	14.2%	-25.7% (active)	20.9%	0.624% (active)
c1ccc(-c2ccc3ccccc3c2)cc1	81.4%	98.8%	103%	90.5%	82.2%	95.9%	107%	92.9%
CC(O)C(F)(F)C(F)(F)C(F)(F)F (configuration not stated)	110%	107%	110%	101%	101%	100%	111%	114%
OCC1CCC(O)C(CO)N1 (configuration not stated)	111%	100%	102%	101%	92.6%	102%	115%	103%
CC(=O)OC/C(C)=C\CC(C)COC(C)=O (configuration not stated)	104%	102%	94.9%	97.6%	90.2%	95.1%	103%	104%
CC(=O)CSc1ncnc2nc[nH]c12	82%	102%	89.7%	96%	74.7%	88.7%	97.5%	123%
Oc1ccc2ccccc2c1CN1CCOCC1	104%	103%	112%	113%	106%	103%	105%	114%
CCOP(=O)(OCC)/C(=C\N1C(=O)CC(=O)NC1=S)C(=O)OC	95%	116%	102%	101%	94.7%	115%	85.7%	105%
C1CCc2onc(-c3noc4c3CCCCC4)c2CC1	101%	108%	110%	124%	95.5%	105%	109%	107%
Cc1cc(Cl)cc(Cc2cc(Cl)cc(C)c2O)c1O	14%	1.21% (active)	-10.5% (active)	14%	22.4%	8.46% (active)	13.1%	-5.92% (active)
COc1ccc(-c2csc(NC(=O)Nc3nc(-c4ccc(OC)cc4)cs3)n2)cc1	56.5%	79.9%	78.7%	98.1%	71.6%	64.2%	100%	64.6%
COC(=O)C1(CC(C)=O)NC(=S)NC(=O)C1C#N (configuration not stated)	108%	108%	114%	102%	97.5%	106%	109%	106%
O=[N+]([O-])c1ccc2[nH]c(=S)n(/C=C(/c3ccc(Cl)cc3Cl)S(=O)(=O)Cc3ccc(Cl)cc3Cl)c2c1	90.2%	93.9%	103%	114%	87.8%	82.8%	105%	108%
C1Cc2onc(-c3noc4c3CCC4)c2C1	108%	114%	113%	123%	99.2%	108%	115%	106%
CSCC[C@@H]1C(=O)N(C)[C@H](C(C)(C)C)N1C(=O)c1ccccc1	104%	107%	106%	102%	101%	101%	105%	101%
NNc1ncnc2nc[nH]c12	62.2%	85%	51.3%	41.6%	33%	24%	78%	46%
CCOC(=O)C(CCC#N)(CCC#N)C(=O)OCC	112%	98%	101%	100%	91.4%	97.3%	97.6%	106%
COc1nc(Nc2cccc(C(F)(F)F)c2)nc(OC)n1	92.5%	91%	106%	110%	97.9%	97%	108%	97.8%
CN(C)c1ccc2nc3ccc(=[N+](C)C)cc-3oc2c1	14.4%	63.2%	55.1%	9.01% (active)	-30.4% (active)	6.48% (active)	43.3%	35.1%
Cc1cc2nc(C)c(C)nc2cc1C	99.5%	100%	105%	111%	90.7%	112%	110%	108%

Compound	growth (T-47D breast)	growth (BT-549 breast)	growth (MDA-MB-435 melanoma)	growth (SW-620 colon)	growth (MCF7 breast)	growth (HCT-116 colon)	growth (HCC-2998 colon)	growth (KM12 colon)
C1=NCCc2ccccc21	86%	106%	111%	98.5%	90.3%	89.7%	112%	110%
COc1nc2ccccc2s1	99.2%	90.6%	105%	93%	87.8%	103%	–	102%
O=C(O)C1CCCN1C(=O)OCc1ccccc1 (configuration not stated)	102%	85.8%	102%	111%	90%	107%	–	113%
CC(=O)N(CCCCCCN(C(C)=O)C(C)=O)C(C)=O	101% [100 µM]	98.4% [100 µM]	98.5% [100 µM]	108% [100 µM]	87.8% [100 µM]	101% [100 µM]	114% [100 µM]	99.2% [100 µM]
COc1cc(-c2ccc(NC(=O)CC(C)=O)c(OC)c2)ccc1NC(=O)CC(C)=O	108%	83.6%	105%	104%	106%	105%	100%	106%
Nc1c(Br)cc(O)c2c1C(=O)c1ccccc1C2=O	93.7%	94.5%	98%	61.7%	83.8%	69.8%	–	24.7%
O=C(N/N=C\c1ccc(Cl)cc1Cl)c1ccncc1	96.6%	65.7%	105%	111%	87.2%	101%	–	112%
CN1CCN(C(=S)S)CC1	93%	108%	109%	114%	99.3%	107%	107%	107%
Cn1c(=O)c2nc3c(=O)n(C)c(=O)n(C)c3nc2n(C)c1=O	91.1%	100%	112%	99.8%	93.8%	92.1%	–	109%
C(=C\c1ccncc1)/c1ccncc1	129%	91.2%	110%	104%	128%	115%	99.3%	112%
CCOC(=O)/C(C)=C\c1ccc(OC)c(OC)c1	90.2%	89%	102%	106%	101%	94.2%	103%	102%
CCOc1ccc(C(=O)NCC(C)C)cc1	89.1%	98.3%	96.8%	91.7%	93.5%	101%	114%	101%
NC(=S)N/N=C/c1ccc(OC(=O)COc2ccccc2)cn1	41.5%	40.9%	60.2%	49%	22.9%	39.3%	31%	62.4%
CC(C)c1ncc([N+](=O)[O-])n1C	101%	103%	136%	98%	97.2%	107%	105%	111%
CC(C)(C)NCCC(O)c1cc(C(F)(F)F)nc2c(C(F)(F)F)cccc12 (configuration not stated)	86.8%	86.5%	82.3%	89.6%	92.6%	56.8%	–	58.7%
c1ccc(Nc2ccccn2)nc1	84.6%	108%	104%	108%	84.9%	99.8%	–	116%
FC(F)(F)c1cc(NC2=NCCN=C(Nc3cc(C(F)(F)F)cc(C(F)(F)F)c3)SS2)cc(C(F)(F)F)c1	15.8%	71.2%	65.1%	52%	31.6%	45.4%	76.9%	44.2%
Cc1cccnc1NC1OC(=O)c2ccccc21 (configuration not stated)	94.2%	97.6%	103%	106%	102%	90.8%	106%	105%
CCOC(=O)C(=O)CC(=O)c1ccccc1	105%	109%	106%	98.4%	96.7%	97.9%	101%	96.3%
Cc1c(Cl)cccc1NC(=S)NC(=O)c1ccccc1	64.8%	115%	101%	106%	53.3%	106%	–	89.6%
C=C(C)[C@@H]1CC[C@]2(CO)CC[C@]3(C)[C@H](CC[C@@H]4[C@@]5(C)CC[C@H](O)C(C)(C)[C@@H]5CC[C@]43C)[C@@H]12	32.2%	49.3%	77.9%	54.6%	42.9%	1.87% (active)	–	49.1%
Cc1ccc[n+](CCC(N)=O)c1	91.7%	110%	101%	96.7%	94.3%	115%	93.1%	91.1%
O=C(NC(=S)N1CC=CCC1)c1ccccc1	110%	93.6%	109%	103%	101%	102%	–	112%
CCOS(=O)(=O)c1ccc([N+](=O)[O-])cc1	101%	111%	107%	119%	103%	106%	104%	108%
N#Cc1ccc(OC(=O)Nc2cc(Cl)cc(Cl)c2)cc1	-12.2% [100 µM] (active)	-27.1% [100 µM] (active)	-9.08% [100 µM] (active)	4.92% [100 µM] (active)	-25.7% [100 µM] (active)	-62.7% [100 µM] (active)	-8.43% [100 µM] (active)	-15% [100 µM] (active)

Compound	growth (T-47D breast)	growth (BT-549 breast)	growth (MDA-MB-435 melanoma)	growth (SW-620 colon)	growth (MCF7 breast)	growth (HCT-116 colon)	growth (HCC-2998 colon)	growth (KM12 colon)
ClCC(Cl)C1CCC(Cl)C(Cl)C1 (configuration not stated)	100%	103%	107%	105%	87.1%	95.6%	101%	105%
CCOC(=O)c1cc(C)[nH]c(=O)c1C#N	107%	92.9%	86%	107%	104%	99.9%	–	103%
CCCCOC(=O)c1ccc(NC(=O)CCl)cc1	47.2%	47.5%	75.9%	25.8%	22.8%	4.07% (active)	101%	84.7%
CNc1ccccc1C(=O)N/N=C/C=C/c1ccccc1	29.5%	47.3%	-43.1% (active)	20.2%	12.2%	21.6%	42.2%	22.2%
NC(=O)OCCO	94.4%	94.9%	111%	106%	92.9%	90.6%	97.9%	98.7%
Cn1c2ccccc2c2nnc(NCCCCO)nc21	76.5%	101%	110%	93%	59.2%	90.1%	98%	94.8%
C/C(Cc1ccccc1)=N\O	117%	107%	98.3%	98.4%	107%	101%	–	103%
O=C(O)Cc1ccc(Cl)cc1	117%	105%	97.3%	111%	99.2%	77.4%	108%	113%
Cc1c(Cl)cccc1N=C=S	107%	87.9%	106%	114%	–	95.2%	92.9%	108%
CC(=O)OCC1OC(n2cnc3c(=S)nc(N)[nH]c32)C(OC(C)=O)C1OC(C)=O (configuration not stated)	54.4%	79.4%	99.3%	82.9%	60.7%	43.3%	–	86.3%
Oc1cccc(CNC2CCCCC2)c1	113%	112%	105%	116%	–	103%	102%	107%
O=S(Cc1ccccc1)/C(=C/NC(=S)Nc1ccccc1)c1ccccc1 (configuration not stated)	90.2%	97.6%	104%	104%	–	91.1%	102%	99%
NC(=S)N/N=C/c1ccc(OC(=O)COc2ccc(Cl)cc2)cn1	33.9%	55%	59.1%	46.3%	23.6%	39.7%	–	64.8%
CCOc1ccncc1[N+](=O)[O-]	104%	111%	107%	101%	–	108%	106%	101%
NS(=O)(=O)c1cc(=O)[nH]c(=O)[nH]1	113%	107%	105%	109%	–	105%	121%	104%
OCCOc1ccc(-c2cc(-c3ccccn3)nc(-c3ccccn3)c2)cc1	17.4%	15.9%	22.5%	2.05% (active)	1.69% (active)	6.4% (active)	–	8.52% (active)
N#C/C(=C\c1ccc(C#N)cc1)C(=O)c1ccccc1	65.4%	112%	107%	109%	–	97.8%	104%	107%
COC1OC(C(COC(C)=O)OC(C)=O)C(OC(C)=O)C(OC(C)=O)C1OC(C)=O (configuration not stated)	103%	106%	114%	104%	–	106%	115%	117%
ON1CCCC1	98.6%	96.7%	107%	101%	–	97.4%	98.8%	110%
N#CC1(O)CCCCC1	103%	93.9%	99.3%	110%	–	103%	93.3%	102%
CC1(C)OC2C(CO)OC(n3ccc(=O)[nH]c3=O)C2O1 (configuration not stated)	89.4%	104%	101%	96.3%	–	98.2%	102%	102%
O=C(CCl)Nc1ccccc1SCc1cc(Cl)cc2c1OCOC2	55.9%	71.9%	24.1%	87.1%	–	78.9%	99.1%	96.8%
CC(C)c1ccccc1NC(=O)N1CCC(C(C)C)CC1	111%	103%	91.9%	107%	–	108%	109%	113%

From PubChem BioAssay (NCI)
